# p53ts 39C tox: qHTS Screen for Compounds that Selectively Target Cancer Cells with p53 Mutations: Cytotoxicity of p53ts Cells at the Nonpermissive Temperature; AID 902, 2007; H1299-p53A138V viability at 39C, ATP luminescence, 24 h; Potency, µM (series often up to 46.1 µM), hits mostly cytotoxic; 130,000 compounds, 1.5% hits; further: nearly all actives have a fitted effect of over 55% in size
# p53ts 32C kill: qHTS Screen for Compounds that Selectively Target Cancer Cells with p53 Mutations: Cytotoxicity of p53ts Cells at the Permissive Temperature; H1299-p53A138V at 32C, ATP luminescence viability, 24 h; Potency, µM (series often up to 46.1 µM), hits mostly cytotoxic; 130,000 compounds, 0.93% hits; further: nearly all actives have a fitted effect of over 55% in size
#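 ATP-content luminescence (ATPlite) read-out after 24 h compound exposure at 32C in H1299-p53A138V cells (600/well). Tested up to 46 uM. Normalized to DMSO (0%) and 100 uM tamoxifen (100% killing); Hill-fit AC50.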
# Imprint erasure: qHTS Assay for Compounds that Induce Erasure of Genomic Imprints; AID 1948, 2009; mouse ES Peg3-LacZ reporter, beta-gal luminescence, 40 h; Potency, µM (highest dose often 60.7 µM), actives largely listed as activators; 110,000 compounds, 0.02% hits
#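 Readout: BetaGlo luminescence (5 min, room temp) for LacZ from the normally silent maternal Peg3 allele in female Peg3LacZ-Neo ES cells. Cells 300/well, 40 h, 37C, 5% CO2. Data normalized per plate to negative controls.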
# Hits are given with their value; i = inactive; ? = inconclusive; nt = no result shown; [ ] = dose if it differs, or a comment. Compounds with a hit are over-represented: about 1.6% of the library has one in this group of screens. The call rests on the fitted dose curve; in most records, active means well fitted curve in the direction sought with a large enough effect; inconclusive means small, poorly fitted or top-dose-only effect, or another doubt; inactive means no such curve, though single readings can be large; an effect the other way counts as inactive or inconclusive.
SMILES,p53ts 39C tox,p53ts 32C kill,Imprint erasure
CC1=C(/C=C/C(=C/C=C/C(C)=C/C(=O)O)c2ccc(C)cc2)C(C)(C)CCC1,nt,nt,i
CCOCc1cc(CN2CCN(c3cccc(C(F)(F)F)c3)CC2)c(O)c2ncccc12,?,i,i[10.9 µM]
COc1ccc(CCCO[C@@H](Cn2ccnc2)c2ccc(OC)cc2)cc1,31.6µM,?,i
CC(=O)N1CCCc2cc(S(=O)(=O)N3CCC(N(C)C(C)C)CC3)ccc21,i,i,i[10.9 µM]
Cc1ccc(-n2ncc(C(=O)NCCCN3CCN(C)CC3)c2C2CCN(C(=O)OC(C)(C)C)CC2)cc1,i,i,i[10.9 µM]
Cc1cc2nc(-c3ccc(NC(=O)C(C)C)cc3)oc2cc1C,i,i,i
CCCC/C=C/C(NC(=O)c1cccs1)c1ccccc1 (configuration not stated),i,i,i
CCCCCCCCCCCCCCCCCCNC(=O)OC[C@@H](COP(=O)([O-])OCC[n+]1ccsc1)OC,i,i,nt
CS(=O)(=O)c1ncc(Cl)c(C(=O)Nc2ccc(N3CCOCC3)cc2)n1,?,13µM,i
c1c2c(cc3sc(N4CCOCC4)nc13)OCCO2,5.01µM,3.16µM,i
O=C1C(C=Nc2ccccc2O)=C(O)c2ccccc21,?,10µM,i
CC(=O)Oc1c(S(=O)(=O)c2ccc(C)cc2)c(C)nn1-c1ccccc1,i,i,i
CC(=O)O[C@@H]1CC(C)=C2[C@H]1[C@H](C)CC[C@H]2/C=C(\C)C(=O)O,i,i[1.84 µM],i
CCc1ccccc1NC(=O)c1nc2nc(C)cc(C(F)F)n2n1,i,i,i[10.9 µM]
Cc1cc2cc(CCNS(=O)(=O)c3ccc(Br)cc3)c(=O)[nH]c2cc1C,i,i,i[10.9 µM]
Cc1nn(S(=O)(=O)c2ccc(F)cc2)c(C)c1S(=O)(=O)N1CCCCCC1,i,i,i[10.9 µM]
COc1ccc(NC(=O)CSc2nc(-c3ccccc3)nc3cc(=O)[nH]n23)cc1,i,i,i[10.9 µM]
Fc1ccc(Cc2cn3cc(-c4ccccc4)nc3s2)cc1,2.51µM,3.16µM,i[10.9 µM]
O=C(CCCN1C(=O)c2cccnc2Oc2ccc(Cl)cc21)NCc1ccccc1F,nt,i,nt
CC1CCCN(S(=O)(=O)c2cc(C(=O)NCc3ccccc3Cl)n(C)c2)C1 (configuration not stated),i,i,i[10.9 µM]
OC(COc1ccc(Br)cc1)CN1CCOCC1 (configuration not stated),i,i,i
CCOc1ccc(NC(=O)c2nccnc2CO)cc1,10µM,12.6µM,i
COCCN(CCOC)c1nc(C)nc2c1nc(-c1ccccc1)n2CCN1CCOCC1,i,i,i
COc1ccc(OC)c(CCNc2nc3cc(OC)c(OC)cc3c3nc(-c4cccnc4)nn23)c1,i,i,i[10.9 µM]
Cc1ccc2nc(-c3ccc(N)cc3)sc2c1S(=O)(=O)O,15.8µM,i[1.84 µM],i
SMILES,p53ts 39C tox,p53ts 32C kill,Imprint erasure
Fc1ccc(-n2ncc3c(N4CCC(Cc5ccccc5)CC4)ncnc32)cc1,i,i,i[10.9 µM]
Fc1ccc(Cc2cn3cc(-c4ccc(Cl)cc4)nc3s2)cc1,i,?,i[10.9 µM]
c1ccc(-c2cnc(-c3cccnc3)o2)cc1,i,i,i
COc1ccccc1C(=O)Nc1ccc(N2CCN(S(C)(=O)=O)CC2)cc1,?,i,i
Cc1cc(C)cc(-n2c(SCC(N)=O)nc3c(oc4ccccc43)c2=O)c1,i,i,i[10.9 µM]
CN(C)CCCNc1cc(N2CCN(C3CCCCC3)CC2)c2noc3c2c1C(=O)c1ccccc1-3,20µM,i,i[10.9 µM]
O=C(NCc1cccnc1)C(=O)NCC(c1cccnc1)N1CCN(c2ccc(F)cc2)CC1 (configuration not stated),?,i,i[10.9 µM]
CCCCN(C)CC(O)Cn1cc(/C=C/C(=O)c2ccc(C)cc2)c2ccccc21 (configuration not stated),15.8µM,?,i[10.9 µM]
CCCc1cc(=O)[nH]c(SCC(=O)N(C)CC(=O)Nc2ccccc2CC)n1,i,i,i
CC(=O)Nc1cc(C(=O)NCc2ccc(F)cc2)ccc1Sc1ccc(C)cc1,i,i,i[10.9 µM]
COc1ccc(C)cc1NC(=O)c1c2c(nc3ccccc13)C(=O)N(C1CCCCC1)C2,10µM,i,i[10.9 µM]
CCOc1ccc(/C=C/c2nc3ccccc3n2S(=O)(=O)c2ccc(Br)cc2)cc1,7.9µM,7.9µM,i[10.9 µM]
CCN(C(=O)Cn1nnc2sc3c(c2c1=O)CCC(C(C)(C)C)C3)c1cccc(C)c1 (configuration not stated),i,i,i[10.9 µM]
Clc1ccccc1Cc1cn2cc(-c3ccccc3)nc2s1,3.16µM,?,i[10.9 µM]
CN1C(=O)CSc2ccc(NC(=O)N3CCN(c4ccccn4)CC3)cc21,i,i,i
NC(=O)C1CCN(C(=O)c2ccc(NC(=O)c3nsc4ccccc34)cc2)CC1,2.51µM,2µM,i[10.9 µM]

# Screening results from PubChem BioAssay.
